Assay results: publication PMC4336329 (PLoS ONE, 2015)
In all, about 310,000 compounds went through this assay and about 14,000 (4.5%) showed an effect of 50% or more. Effects have a minus sign here. The sample holds strong results, similar compounds and a random draw of the others, so the mix is not that of the screen.

Molecular target: human ether-à-go-go-related gene (hERG) potassium channel (human, UniProt Q12809)
Assay: primary screen, population patch clamp on CHO cells stably expressing hERG; higher = less effect of the substance
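Note: peak tail current of the secondary pulse compared with the same well before compound.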

Sequence of human ether-à-go-go-related gene (hERG) potassium channel (Q12809 whole entry, looked up): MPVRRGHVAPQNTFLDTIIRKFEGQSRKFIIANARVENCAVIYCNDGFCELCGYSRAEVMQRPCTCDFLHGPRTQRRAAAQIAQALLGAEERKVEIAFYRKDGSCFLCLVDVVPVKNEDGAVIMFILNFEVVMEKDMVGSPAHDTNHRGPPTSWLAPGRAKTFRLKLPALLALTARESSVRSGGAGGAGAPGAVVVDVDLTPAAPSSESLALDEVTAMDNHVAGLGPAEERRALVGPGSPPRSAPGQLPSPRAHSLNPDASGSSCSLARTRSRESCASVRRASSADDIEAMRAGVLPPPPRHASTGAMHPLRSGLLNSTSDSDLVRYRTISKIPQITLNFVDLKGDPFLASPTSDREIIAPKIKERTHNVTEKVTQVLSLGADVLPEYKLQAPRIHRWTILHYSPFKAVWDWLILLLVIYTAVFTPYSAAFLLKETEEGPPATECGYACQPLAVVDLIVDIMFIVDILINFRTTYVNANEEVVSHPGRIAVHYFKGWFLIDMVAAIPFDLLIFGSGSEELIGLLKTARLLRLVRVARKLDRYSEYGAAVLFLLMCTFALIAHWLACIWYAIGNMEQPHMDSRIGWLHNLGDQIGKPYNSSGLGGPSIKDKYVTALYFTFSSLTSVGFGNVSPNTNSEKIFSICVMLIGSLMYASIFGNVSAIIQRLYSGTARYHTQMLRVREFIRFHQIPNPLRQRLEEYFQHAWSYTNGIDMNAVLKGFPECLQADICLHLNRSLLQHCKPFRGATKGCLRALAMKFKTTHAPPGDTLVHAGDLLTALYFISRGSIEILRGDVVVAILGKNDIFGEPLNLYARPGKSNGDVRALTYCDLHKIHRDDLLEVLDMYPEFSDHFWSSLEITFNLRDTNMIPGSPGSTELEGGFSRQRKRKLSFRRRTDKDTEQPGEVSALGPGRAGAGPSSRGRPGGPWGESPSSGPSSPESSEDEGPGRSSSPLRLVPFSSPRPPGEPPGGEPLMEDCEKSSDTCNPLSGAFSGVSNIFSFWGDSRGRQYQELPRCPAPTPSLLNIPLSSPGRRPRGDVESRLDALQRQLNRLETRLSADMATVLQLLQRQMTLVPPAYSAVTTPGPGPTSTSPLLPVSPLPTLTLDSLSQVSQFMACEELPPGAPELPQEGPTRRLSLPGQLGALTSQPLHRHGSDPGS

SMILES | hERG current change (%, negative = inhibition) at 10uM [%]
CS(=O)CSc1nc2c(cc1C#N)CCCC2 (stereo not shown) | -25
CC1(C)C2C/C(=N\O)C(C)(/[N+]([O-])=C/c3cccc([N+](=O)[O-])c3)CC21 (stereo not shown) | -10.7
Cc1ccc(N(CC(O)Cn2c3ccccc3c3ccccc32)S(C)(=O)=O)cc1 (stereo not shown) | 9.82
O=C(Nc1ccccc1N1CCOCC1)c1ccc(N2CCOCC2)c([N+](=O)[O-])c1 | -20.7
COc1cc(/C=N/NS(=O)(=O)c2ccc(C)c([N+](=O)[O-])c2)cc([N+](=O)[O-])c1O | 18.1
C/C(=N\NC(=O)COc1ccc(C)cc1C(C)C)c1ccc(-n2ccnc2)cc1 | -33.4
CCOC(=O)c1ccc2c(c1)n(CC)c(/C=C/Nc1ccccc1)[n+]2CC.[I-] | -80
CCn1c(SCC(=O)N/N=C/C=C\c2ccco2)nc2ccccc21 | -9.42
CSc1ccc(-c2sc(Nc3ccccc3)n[n+]2-c2ccc(F)cc2)cc1.[Cl-] | 1.55
Cc1ccc2c(c1)CCCN2C(=O)c1ccc2c(c1)OCO2 | -4.53
Cc1ccc(S(=O)(=O)Nc2ccccc2/C=N/c2nc3ccccc3n2C)cc1 | -13.5
CC1=NN(C(=O)c2ccc(Cl)cc2)C(O)(c2ccccc2)C1 (stereo not shown) | 22
CC1(c2ccccc2)NC(=O)N(CC(=O)Nc2cc3c(cc2Br)OCCO3)C1=O (stereo not shown) | -8.6
O=C(Cc1ccccc1)N[C@H](c1ccccc1)P(=O)(O)CO | 8.47
COc1cc(C(=O)NNC(=O)CSc2nnc3ccccn23)cc(OC)c1OC | 15.4
CCN1CCN(CCOc2ccc(Cl)cc2)CC1.O=C(O)C(=O)O | -34.3
CCN1CCN(CCc2nc3cc([N+](=O)[O-])ccc3n2C)CC1 | -16.9
CCN(CC)CCn1c(NC(=O)c2ccc(C)cc2)nc2ccccc21 | -63.2
Cc1cccc(N(CC(O)CN2CCOCC2)S(=O)(=O)c2ccccc2)c1 (stereo not shown) | -1.7
COC(=O)c1sccc1NC(=O)Nc1ccccc1F | 13.4
CCOC(=O)CNc1c(-c2ccc(OC)cc2)nc2ccc(Cl)cn12 | -73.5
O=C(OCC(=O)N1CCN(c2ccccc2)CC1)c1ccccc1[N+](=O)[O-] | -28.8

SMILES | hERG current change (%, negative = inhibition) at 10uM [%]
CCOc1ncccc1C(=O)OCc1ccc(Cl)cc1 | -20
CCn1nc(C)c(NC(=O)c2ccc(Cl)cc2)c1C | 5.72
CC1CCN(C(=O)C(Cc2ccccc2)NS(=O)(=O)c2ccc3c(c2)oc(=O)n3C)CC1 (stereo not shown) | -2.38
Cl.c1ccc(Nc2nc(NCc3ccco3)c3ccccc3n2)cc1 | -71
O=C(C1CCN(S(=O)(=O)c2cccnc2)CC1)N1CCN(c2cccc(Cl)c2)CC1 | -31.5
CC1(C)CC(=O)C2=C(C1)NC(=O)NC2c1ccc(Cl)cc1 (stereo not shown) | 17.3
Cc1ccc(CNC(=O)c2ccccc2NC(=O)CN2CCN(C)CC2)cc1 | -59.2
CC(C)(C)c1ccc(C(=O)NNC(=S)NCC2CCCO2)cc1 (stereo not shown) | 14.4
CCS(=O)(=O)Nc1cccc(C(=C2CCCCC2)c2cnc[nH]2)c1 | -30.2
COc1ccc(OC)c(COC(=O)c2cc([N+](=O)[O-])ccc2N2CCOCC2)c1 | -18
CCOc1ccc(-n2c(C)cc(C(=O)NS(=O)(=O)c3ccc(C)cc3)c2C)cc1 | -32.3
CC(=O)c1ccc(-c2ccc(/C=C(/Sc3n[nH]c(C)n3)C(=O)O)o2)cc1 | -42.7
CCN(CC)C(=O)CSc1nnc(-c2ccccc2)c(-c2ccccc2)n1 | -20.4
CCC1CCCCN1CCCNC(=O)c1cc2c(Cl)nc3ccccc3c2s1 (stereo not shown) | -76.6
CCOc1ccc(N2CC(C(=O)N3CCCC3)CC2=O)cc1 (stereo not shown) | -4.65
O=C(C1CC(=O)N(c2ccc(F)cc2)C1)N1CCCCCC1 (stereo not shown) | -6.27
COc1ccc(OC)c(NC(=O)CCNS(=O)(=O)c2cc(Br)cnc2N)c1 | -14.9
CCOC(=O)N1CCC(N2C(=O)c3ccccc3C2Nc2ccc3c(c2)OCCO3)CC1 (stereo not shown) | -7.43
Nc1nccc(-c2ccc(-n3cnc4ccccc43)cc2)n1 | -25.3
O=C(CN1CCN(S(=O)(=O)N2CCCCCC2)CC1)Nc1ccc(F)cc1 | -74.9
CCN(c1cccc(C)c1)S(=O)(=O)c1ccc(-c2cc(C)no2)s1 | 5.94
CC(C)CCN1C(Nc2ccccc2)=NC[C@@H]1CC(C)C | -33.4

SMILES | hERG current change (%, negative = inhibition) at 10uM [%]
COc1ccc(NC(=O)CN2CCCN(S(=O)(=O)c3ccc(F)cc3)CC2)c(OC)c1 | -54.6
CCOc1ccc(NC(=O)CN2CCN(CC(=O)Nc3cc(OC)cc(OC)c3)CC2)cc1 | -74.9
C=CCc1ccc(OCCCCN2CC(C)CC(C)C2)c(OC)c1.O=C(O)C(=O)O (stereo not shown) | -67
COc1ccc(-c2csc3ncnc(N4CCN(c5ccccc5)CC4)c23)cc1 | 12.3
Cc1cccc(NC(=O)CSc2nnc(-c3ccco3)c(-c3ccco3)n2)c1C | -66.4
O=C(C1CC(=O)N(c2ccccc2)C1)N1CCN(c2ccccc2F)CC1 (stereo not shown) | -13.4
Cc1ccc(S(=O)(=O)NCC(c2cccnc2)N2CCOCC2)cc1 (stereo not shown) | 5.12
COc1cc(SC)ccc1C(=O)N1CCN(c2ccccc2F)CC1 | -33.8
Cc1ccc(N2C(=O)NC(=O)C(CCc3ccccn3)(Cc3ccc(F)cc3)C2=O)cc1 (stereo not shown) | 12.9
CN(C)S(=O)(=O)c1ccc(N2CCCC2)c(C(=O)NC(c2ccccc2)c2ccccc2)c1 | 6.73
CCOC(=O)c1ccc(NC(=O)C2CCCN(S(=O)(=O)c3ccc(F)cc3)C2)cc1 (stereo not shown) | -15.1
COCCn1c(SCC(=O)Nc2ccc(S(=O)(=O)N3CCOCC3)cc2)nc2ccccc21 | -58.8
COc1ccc(-c2cn[nH]c2-c2ccc(OCc3ccc([N+](=O)[O-])cc3)cc2O)cc1 | -9.1
COc1ccccc1N(CC(O)Cn1ccnc1C)S(=O)(=O)c1ccc(C)cc1.Cl (stereo not shown) | -39.3
COc1ccccc1C(=O)Nc1ccnn1C1CCN(Cc2cnc(N(C)C)s2)CC1 | -65
COc1ccccc1C(=O)NNC1=NS(=O)(=O)c2ccccc21 | 20.3
Cn1c(-c2ccc(Cl)nc2)nc2cc(Cl)ccc21 | -9.09
CC(C)(C)c1ccc(C(=O)NCCN2CCCC2)cc1.Cl | -6.48
CCOP(=O)(OCC)c1cc(C)c(O)c(C(C)(C)C)c1 | -3.41
O=c1cc(CN2CCN(S(=O)(=O)c3ccccc3)CC2)nc2ccc(Cl)cn12 | -56
CCCSc1nc2c(c(=O)[nH]c(=O)n2C)n1Cc1ccccc1 | -17.4
O=C1C2C3c4ccccc4C(c4ccccc43)C2C(=O)N1Cc1ccco1 (stereo not shown) | 5.12

SMILES | hERG current change (%, negative = inhibition) at 10uM [%]
O=C(c1ccc(-n2cncn2)c([N+](=O)[O-])c1)N1CCN(S(=O)(=O)c2ccccc2Br)CC1 | -70.3
NC(=O)C1CCN(C(=O)CCSCc2ccc(Cl)c(Cl)c2)CC1 | -13.3
NC(=O)CCn1c(C(=O)c2cc(Cl)c(N)c(Cl)c2)c2ccccc2[n+]1[O-] | 17.9
CCCN(CC#CC(O)(c1ccccc1)c1cccnc1)CCC (stereo not shown) | -37.3
O=C(CCNC(=O)c1ccc([N+](=O)[O-])cc1)Nc1cc(Cl)ccc1N1CCOCC1 | -69.9
CC(C)(C)[C@]1(O)CCN2C[C@H]3c4ccccc4CCc4cccc(c43)[C@@H]2C1.Cl | -78.3
O=[N+]([O-])c1ccc(N2CCSCC2)cc1 | -10.4
O=C(COC(=O)CCCC1=NS(=O)(=O)c2ccccc2N1)Nc1ccccc1 | 24.7
CC(C)CC(=O)NC1(C(F)(F)F)C(=O)Nc2c1c(=O)n(C)c(=O)n2C (stereo not shown) | 10.5
CN1CCN(CC2(O)CCN(S(=O)(=O)c3ccc(Cl)cc3)CC2)CC1 | -36
CCOC(=O)Nc1ccc(S(=O)(=O)N2CCOCC2)cc1 | 6.38
CCc1c(C)sc(NC(=O)OC)c1C(=O)N1CCCCC1 | -4.94
Cc1ccc2nc(SCC(=O)NCc3ccco3)nc(=O)n2c1 | 8.08
CCOc1cccc(-c2nn3c(-c4ccco4)nnc3s2)c1 | -49.4
Cc1ccc(-c2cc(C(F)(F)F)n3ncc(C(=O)N4CCCCC4c4cccnc4)c3n2)cc1 (stereo not shown) | 4.63
O=C(NCCn1cccn1)C1CCC(=O)N(CCc2ccc(Cl)cc2)C1 (stereo not shown) | 5.51
O=C(O)CCC(=O)N1CCN(Cc2ccc3c(c2)OCO3)CC1 | 11.6
O=c1cc(CN2CCN(Cc3ccccc3)CC2)c2cc3c(cc2o1)CCC3 | -51
COc1cccc(C(=O)NCc2ccc3c(c2)OCO3)c1OC | 16.3
